PubChem BioAssay (NCATS)
Several values for one entry are separate records, joined by “and”; a condition that tells them apart may be missing. Equal values may be shown once. Inconclusive results are not listed. Entries that show only a call come without a potency. Activity calls are given as the source filed them. Calls come from the whole dose curve; as a rule, active = well fitted curve in the direction sought with a large enough effect; inconclusive = small, poorly fitted or top-dose-only effect, or another doubt; inactive = no such curve, though single readings can be large; an effect the other way counts as inactive or inconclusive.

Assays:
[1] = qHTS of pediatric cancer cell lines to identify multiple opportunities for drug repurposing: Confirmatory screen for LAN-5 cells (AID 1347113); note: nearly all actives have a fitted effect of over 65% in size; note: potency is the fitted concentration of half-maximal effect
Summary of the method: (§1)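 Cells (500-1,000/well) rested 5 h, then received compounds for 48 h; metabolically active cells were measured by CellTiter-Glo luminescence. Final concentrations spanned up to 46 µM (MIPE, 11-point) or 0.59 nM-46 µM (NPC, 8-point) in primary screens, 11-point in follow-ups.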

[2] = qHTS of pediatric cancer cell lines to identify multiple opportunities for drug repurposing: Confirmatory screen for NB-EBc1 cells (AID 1347115);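 note: cells exposed to compound for 48 h before the viability read; nearly all actives have a fitted effect of over 45% in size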; note: potency is the fitted concentration of half-maximal effect
Summary of the method: as §1

[3] = qHTS of pediatric cancer cell lines to identify multiple opportunities for drug repurposing: Confirmatory screen for BT-37 cells (AID 1347117); note: nearly all actives have a fitted effect of over 55% in size; note: potency is the fitted concentration of half-maximal effect
Summary of the method: as §1

[4] = qHTS of pediatric cancer cell lines to identify multiple opportunities for drug repurposing: Confirmatory screen for TC32 cells (AID 1347118);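 note: cells exposed to compound for 48 h before the read; nearly all actives have a fitted effect of over 65% in size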; note: potency is the fitted concentration of half-maximal effect
Summary of the method: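 TC32 cells, 500-1,000/well in growth medium, compound-treated 48 h at 37 °C; viability from CellTiter-Glo luminescence. Primary screen: MIPE 11-point (0.78 nM–46 µM final), NPC 8-point (0.59 nM–46 µM final); confirmatory at 11-point dilutions.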

[5] = qHTS of pediatric cancer cell lines to identify multiple opportunities for drug repurposing: Confirmatory screen for MG 63 (6-TG R) cells (AID 1347119); note: nearly all actives have a fitted effect of over 55% in size; note: potency is the fitted concentration of half-maximal effect
Summary of the method: as §1

[6] = qHTS of pediatric cancer cell lines to identify multiple opportunities for drug repurposing: Confirmatory screen for control Hh wild type fibroblast cells (AID 1347121); note: nearly all actives have a fitted effect of over 70% in size
Summary of the method: as §1

[7] = qHTS of pediatric cancer cell lines to identify multiple opportunities for drug repurposing: Confirmatory screen for Rh41 cells (AID 1347123);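 note: 48 h compound exposure; nearly all actives have a fitted effect of over 60% in size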; note: potency is the fitted concentration of half-maximal effect
Summary of the method: as §1

[8] = qHTS of pediatric cancer cell lines to identify multiple opportunities for drug repurposing: Confirmatory screen for U-2 OS cells (AID 1347122); note: nearly all actives have a fitted effect of over 65% in size; note: potency is the fitted concentration of half-maximal effect
Summary of the method: as §1

[9] = qHTS of pediatric cancer cell lines to identify multiple opportunities for drug repurposing: Confirmatory screen for RD cells (AID 1347124);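 note: cells exposed to compound for 48 h before viability readout; nearly all actives have a fitted effect of over 65% in size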; note: potency is the fitted concentration of half-maximal effect
Summary of the method: as §1

[10] = qHTS of pediatric cancer cell lines to identify multiple opportunities for drug repurposing: Confirmatory screen for SJ-GBM2 cells (AID 1347116); note: nearly all actives have a fitted effect of over 60% in size; note: potency is the fitted concentration of half-maximal effect
Summary of the method: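 Viability measured as metabolically active cells via CellTiter-Glo luminescence following 48 hours of compound exposure, 11-point dilutions in confirmatory testing. 500-1,000 cells/well plated 5 hours before dosing; controls were DMSO and 2.3 µM bortezomib.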

Row | SMILES | Potency [1] | Potency [2] | Potency [3] | Potency [4] | Potency [5] | Potency [6] | Potency [7] | Potency [8] | Potency [9] | Potency [10]
1 | CCc1c2c(nc3ccc(OC(=O)N4CCC(N5CCCCC5)CC4)cc13)-c1cc3c(c(=O)n1C2)COC(=O)[C@]3(O)CC | 2930 nM (active) | 737 nM (active) | 0.928 µM (active) | 0.465 µM (active) | 1.85 µM (active) | inactive | 4140 nM (active) | – | – | –
2 | Oc1c(Cl)cc(Cl)c2cccnc12 | 14700 nM (active) | 18500 nM (active) | 18.5 µM (active) | 8.27 µM (active) | 11.7 µM (active) | – | 14700 nM (active) | 9270 nM (active) | 13100 nM (active) | –
3 | CCC(=O)O[C@]1(C(=O)CCl)[C@@H](C)C[C@H]2[C@@H]3CCC4=CC(=O)C=C[C@]4(C)[C@@]3(F)[C@@H](O)C[C@@]21C | inactive | inactive | inactive | inactive | inactive | inactive | 26100 nM (active) | inactive | inactive | inactive
4 | COc1ccc(-c2ccc3cc(C(=O)O)ccc3c2)cc1C12CC3CC(CC(C3)C1)C2 | – | – | 7.37 µM (active) | 2.08 µM (active) | – | inactive | inactive | 82.7 nM (active) | – | –
5 | CN1CCCC(n2nc(Cc3ccc(Cl)cc3)c3ccccc3c2=O)CC1 (centres undefined) | – | inactive | 23.3 µM (active) | 26.1 µM (active) | inactive | inactive | 8270 nM (active) | inactive | – | –
6 | Nc1nc(N)nc(-c2cc(Cl)ccc2Cl)n1 | – | – | inactive | – | inactive | inactive | – | – | inactive | –
7 | CC(C(=O)O)c1ccc2c(c1)CC(=O)c1ccccc1S2 (centres undefined) | – | inactive | – | – | – | inactive | inactive | inactive | inactive | inactive
8 | COc1cc([C@@H]2c3cc4c(cc3[C@H](O)[C@H]3COC(=O)[C@H]23)OCO4)cc(OC)c1OC | 82.7 nM (active) | – | 0.0522 µM (active) | 0.0737 µM (active) | 0.0329 µM (active) | inactive | – | 73.7 nM (active) | 41.4 nM (active) | –
9 | COC(=O)Nc1nc2ccc(C(=O)c3ccccc3)cc2[nH]1 | – | – | – | 0.369 µM (active) | – | inactive | – | 1850 nM (active) | – | –
10 | C[C@@H]1C[C@H]2[C@@H]3CCC4=CC(=O)C=C[C@]4(C)[C@@]3(Cl)[C@@H](O)C[C@]2(C)[C@@]1(OC(=O)c1ccco1)C(=O)CCl | 233 nM (active) | – | 0.369 µM (active) | 0.928 µM (active) | – | inactive | 1040 nM (active) | 3290 nM (active) | – | –
11 | CNCC[C@H](Oc1cccc2ccccc12)c1cccs1 | – | inactive | inactive | 7.37 µM (active) | 26.1 µM (active) | inactive | – | inactive | – | inactive
12 | Nc1nc(N)c2nc(CNc3ccc(C(=O)NC(CCC(=O)O)C(=O)O)cc3)cnc2n1 (centres undefined) | inactive | – | – | 0.329 µM (active) | inactive | inactive | inactive | inactive | – | –
13 | Nc1[nH]c(=O)ncc1F | – | inactive | inactive | inactive | inactive | inactive | inactive | inactive | inactive | –
14 | COc1cc2nc(N3CCCN(C)CC3)nc(NC3CCN(Cc4ccccc4)CC3)c2cc1OC | – | inactive | 20.8 µM (active) | 11.7 µM (active) | inactive | inactive | 261 nM (active) | – | 657 nM (active) | 928 nM (active)
15 | S=P(N1CC1)(N1CC1)N1CC1 | – | – | – | 4.14 µM (active) | inactive | inactive | – | inactive | inactive | inactive
16 | NC(=O)c1cccnc1 | inactive | 10400 nM (active) | – | 16.5 µM (active) | – | inactive | inactive | inactive | inactive | –
17 | O=C(NCC1CN(c2ccc(N3CCOCC3=O)cc2)C(=O)O1)c1ccc(Cl)s1 (centres undefined) | – | inactive | – | 2.61 µM (active) | – | inactive | – | inactive | inactive | inactive
18 | O=NN(CCCl)C(=O)NC1CCCCC1 | – | inactive | inactive | inactive | inactive | inactive | inactive | inactive | inactive | –
19 | COC(=O)Nc1nc2ccc(S(=O)c3ccccc3)cc2[nH]1 (centres undefined) | – | – | 2.08 µM (active) | 1.04 µM (active) | 1.31 µM (active) | inactive | 1040 nM (active) | 2930 nM (active) | 2610 nM (active) | –
20 | N=C(N)c1ccc(OCCCCCOc2ccc(C(=N)N)cc2)cc1 | – | – | – | – | 11.7 µM (active) | – | – | – | – | inactive
21 | CCOC(=O)c1ccc(C#Cc2ccc3c(c2)C(C)(C)CCS3)nc1 | inactive | inactive | inactive | – | – | inactive | – | – | inactive | –
22 | Nc1nc(F)nc2c1ncn2[C@@H]1O[C@H](CO)[C@@H](O)[C@@H]1O | – | – | 14.7 µM (active) and 414 nM (active) | 18.5 µM (active) and 737 nM (active) | 737 nM (active) and 827 nM (active) | inactive | – | 1470 nM (active) | 1650 nM (active) | 1650 nM (active)
23 | CCC(=O)O[C@]1(C(=O)SCF)[C@H](C)C[C@H]2[C@@H]3C[C@H](F)C4=CC(=O)C=C[C@]4(C)[C@@]3(F)[C@@H](O)C[C@@]21C | inactive | – | inactive | inactive | inactive | inactive | inactive | – | – | –
24 | CC(=O)[C@H]1CC[C@H]2[C@@H]3CCC4=CC(=O)CC[C@]4(C)[C@H]3CC[C@]12C | – | – | – | 5.22 µM (active) | – | – | 18500 nM (active) | – | – | –
25 | COc1cc(NCc2ccc3nc(N)nc(N)c3c2C)cc(OC)c1OC | 18500 nM (active) | – | 2.61 µM (active) | 0.585 µM (active) | 20.8 µM (active) | inactive | – | inactive | – | –
26 | COC(=O)Nc1nc2ccc(Sc3ccccc3)cc2[nH]1 | – | – | 1.85 µM (active) | 0.827 µM (active) | 0.928 µM (active) | – | 1170 nM (active) | 3690 nM (active) | 2080 nM (active) | –
27 | O=S(=O)(O)CCS | – | – | – | inactive | 5.22 µM (active) | – | inactive | inactive | – | –
